Efflux pump inh – inhibitors of Candida antifungal efflux pumps expressed in yeast; AID 485275; inhibition, % at 10 µM; S. cerevisiae Candida pump triplex, Nile Red efflux; 330,000 tested, 0.44% active;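 active = plate passing quality check with inhibition over a set limit, or well fluorescence over plate mean plus 4 SD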;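 note: Nile Red retained in pooled yeast measured as flow cytometry median fluorescence; 0% = buffer negative control and 100% = Enniatin B positive control; higher means more Nile Red kept so more efflux inhibition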
NCOA2 inhibitor – human SRC2 (NCOA2) inhibition; Q15596; inhibition, % at 9 µM; 370,000 tested, 0.17% active; HEK293 GAL4-SRC2 luciferase reporter, luminescence;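 active = inhibition above the mean inhibition of all tested compounds plus 3 SD, set per campaign, cut at about 52% in these data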;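 note: 0% = DMSO treated cells and 100% = cells given Gossypol at 36 µM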
NCOA3 inh – inhibitors of human steroid receptor coactivator 3 (SRC3). Q9Y6Q9. HEK293 GAL4-SRC3 luciferase reporter, luminescence. inhibition, % at 3.6 µM. 360,000 tested, 0.17% active;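 active = inhibition above a per-campaign cutoff, the mean of all compounds plus 3 SD, cut at about 60% in these data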;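 note: 0% = DMSO-treated cells and 100% = gossypol-treated cells at 36 µM; higher means less SRC3-driven luciferase light from the GAL4 reporter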
NR2F2 inh – inhibitors of human COUP-TFII (NR2F2); 370,000 tested, 0.7% active; HEK293T NGFI-A luciferase reporter, luminescence; AID 686940; P24468; inhibition, % at 8.6 µM;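 active = inhibition above a per-plate cutoff, mean inhibition of test wells between control levels plus 3 SD, cut at about 38% in these data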;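 note: cells cotransfected with COUP-TFII expression vector driving the NGFI-A reporter; 0% = median of COUP-TF2 test wells and 100% = reporter-only cells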
SRC1 inh – human NCOA1 inhibition | Q15788 | HEK293 GAL4-SRC1 luciferase reporter, luminescence | AID 588354 | inhibition, % at 3.6 µM | 360,000 tested, 0.12% active;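 active = inhibition above the campaign mean plus 3 SD, with each screening campaign given its own cutoff, cut at about 60% in these data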;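 note: 0% = DMSO treated cells and 100% = gossypol at 36 µM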
NR5A2 inv ag – NR5A2 inverse agonism in reporter assay. O00482. HEK293T StAR-luciferase reporter, LRH-1 transfected, 24 h. inhibition, % at 3.6 µM. 360,000 tested, 0.13% active;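 active = inhibition above the mean inhibition of all tested compounds plus 3 SD, cut at about 73% in these data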;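 note: 0% = DMSO wells and 100% = reporter-only cells lacking LRH-1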
Target sequence (O00482 whole entry, looked up): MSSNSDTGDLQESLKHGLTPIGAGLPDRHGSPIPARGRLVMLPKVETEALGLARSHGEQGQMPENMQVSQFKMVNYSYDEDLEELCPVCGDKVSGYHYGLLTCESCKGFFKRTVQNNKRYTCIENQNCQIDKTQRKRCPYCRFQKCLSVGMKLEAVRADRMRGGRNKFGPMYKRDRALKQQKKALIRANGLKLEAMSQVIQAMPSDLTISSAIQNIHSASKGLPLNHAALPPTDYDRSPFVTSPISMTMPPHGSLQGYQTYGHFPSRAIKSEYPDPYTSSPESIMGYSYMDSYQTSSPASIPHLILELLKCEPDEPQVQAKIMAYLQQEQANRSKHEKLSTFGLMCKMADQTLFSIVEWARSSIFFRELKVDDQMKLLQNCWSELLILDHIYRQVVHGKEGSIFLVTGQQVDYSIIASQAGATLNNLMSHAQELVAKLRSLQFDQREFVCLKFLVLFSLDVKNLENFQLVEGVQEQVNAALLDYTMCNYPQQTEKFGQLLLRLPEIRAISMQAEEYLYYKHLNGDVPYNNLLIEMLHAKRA
* = called active by the depositor. Only some compounds are listed: those with a hit (about 1.2% of all), similar ones and a draw of the others.

Results for Cc1ccc(NC(=O)C2=C(c3ccccc3)S(=O)(=O)CCS2(=O)=O)cc1 ?
Efflux pump inh: 0; NCOA2 inhibitor: 74*; NCOA3 inh: -31; NR2F2 inh: 20; SRC1 inh: -60; NR5A2 inv ag: 56

What do the screens show for `CC(C)(C)c1ccc2c(c1)OC(C(=O)N/N=C\c1ccc[nH]1)CO2` (centres undefined)?
Efflux pump inh: 0; NCOA2 inhibitor: 6; NCOA3 inh: 12; NR2F2 inh: 34; SRC1 inh: -2; NR5A2 inv ag: 5

How did O=C(CC1S/C(=N/N=C/C=C/c2ccccc2)NC1=O)Nc1ccc(Cl)c(Cl)c1 (centres undefined) do in these assays?
Efflux pump inh: 0; NCOA2 inhibitor: 12; NCOA3 inh: -13; NR2F2 inh: -4; SRC1 inh: -37; NR5A2 inv ag: -8

How did O=C(OCc1ccccc1)c1ccc(NCc2cc(O)ccc2O)cc1 do in these assays?
NCOA2 inhibitor: 83*; NCOA3 inh: 40; NR2F2 inh: 56*; SRC1 inh: -34; NR5A2 inv ag: 37

What do the screens show for `CN(c1ncnc(N)c1[N+](=O)[O-])C1CCCCC1`?
Efflux pump inh: 0; NCOA2 inhibitor: 57*; NCOA3 inh: 63*; NR2F2 inh: 27; SRC1 inh: 71*; NR5A2 inv ag: 51

Results for CC(=O)OC[C@]1(OC(C)=O)C[C@@]23CC[C@H]4[C@@](C)(CCC[C@@]4(C)C(=O)O)[C@@H]2CC[C@@H]1C3 ?
Efflux pump inh: 0; NCOA2 inhibitor: 2; NCOA3 inh: 4; NR2F2 inh: 11; SRC1 inh: -5; NR5A2 inv ag: -6

What do the screens show for `CC(=O)N(Cc1ccc(F)cc1)C1=C(NCCc2ccccc2)C(=O)c2ccccc2C1=O`?
Efflux pump inh: 0; NCOA2 inhibitor: 44; NCOA3 inh: 17; NR2F2 inh: 55*; SRC1 inh: 2; NR5A2 inv ag: 28

What do the screens show for `Cc1ccc(/C(N)=N/OC(=O)Oc2ccccc2)cc1`?
Efflux pump inh: 0; NCOA2 inhibitor: 19; NCOA3 inh: -3; NR2F2 inh: 0; SRC1 inh: 0; NR5A2 inv ag: -21

What do the screens show for `COc1ccc2[nH]c(C(=O)NCCN3CCOCC3)cc2c1`?
Efflux pump inh: 0; NCOA2 inhibitor: -2; NCOA3 inh: 12; NR2F2 inh: 4; SRC1 inh: 11; NR5A2 inv ag: 6

Results for CCN(CC(=O)Nc1ccc(OC)cc1)C(=O)CSCC(=O)Nc1cc(C)on1 ?
Efflux pump inh: 0; NCOA2 inhibitor: -8; NCOA3 inh: 79*; NR2F2 inh: -1; SRC1 inh: 0; NR5A2 inv ag: -1

Results for Nc1nc(N)c2c(ccc3c2ccn3Cc2cccc([N+](=O)[O-])c2)n1 ?
NCOA2 inhibitor: 23; NCOA3 inh: 64*; NR2F2 inh: -10; SRC1 inh: 65*; NR5A2 inv ag: 55

What do the screens show for `O=C(O)C1CCCCC1C(=O)Nc1ccc2c(c1)OCCO2` (centres undefined)?
Efflux pump inh: 0; NCOA2 inhibitor: 55*; NCOA3 inh: 49; NR2F2 inh: 26; SRC1 inh: 43; NR5A2 inv ag: 63

Results for O=C(N[C@H]1CCCc2c1cnn2-c1ccc(F)cc1F)c1ccccn1 ?
NR2F2 inh: -18

Results for CCCCN(CC)Cc1ccc(CNC(=S)Nc2ccc(C)cc2Cl)o1 ?
Efflux pump inh: 0; NCOA2 inhibitor: 53*; NCOA3 inh: 36; NR2F2 inh: 9; SRC1 inh: 15; NR5A2 inv ag: 9

Results for C=C1C(=O)C2=CC1CCC(=O)C1(C)CCC(OC(C)=O)C(C)(C)C1CC2O (centres undefined) ?
NCOA2 inhibitor: 48; NCOA3 inh: 64*; NR2F2 inh: 34; SRC1 inh: 51; NR5A2 inv ag: 46

Results for CCOC(=O)c1ccc(-n2ccnc2)c(NC(=O)c2ccc(C(C)(C)C)cc2)c1 ?
Efflux pump inh: 0; NCOA2 inhibitor: 2; NCOA3 inh: 7; NR2F2 inh: 23; SRC1 inh: 2; NR5A2 inv ag: 2

Results for CC1(C)Cc2c(sc(NC(=O)COc3ccc(Cl)cc3)c2C#N)C(C)(C)N1 ?
Efflux pump inh: 1.6*; NCOA3 inh: -16; SRC1 inh: -14; NR5A2 inv ag: -13

What do the screens show for `COc1cc(C(=O)/C=C/c2cccnc2)c([N+](=O)[O-])cc1OC`?
Efflux pump inh: 0; NCOA2 inhibitor: 61*; NCOA3 inh: 56; NR2F2 inh: 28; SRC1 inh: 40; NR5A2 inv ag: 51

What do the screens show for `CCN(CC)c1ccc2nc3ccccc3[n+](CC)c2c1`?
Efflux pump inh: 0; NCOA3 inh: 68*; SRC1 inh: 63*; NR5A2 inv ag: 76*

How did COc1ccc(N(C(=O)CCl)C(C(=O)NC2CCCCC2)c2cccnc2)cc1 (centres undefined) do in these assays?
Efflux pump inh: 0; NCOA2 inhibitor: 63*; NCOA3 inh: 70*; NR2F2 inh: 10; SRC1 inh: 47; NR5A2 inv ag: 11

How did CCOC(=O)c1sc(NC(=O)CSc2n[nH]c(C)n2)nc1C do in these assays?
Efflux pump inh: 0; NCOA2 inhibitor: 3; NCOA3 inh: -5; NR2F2 inh: 0; SRC1 inh: -3; NR5A2 inv ag: -25

What do the screens show for `O=S(=O)(Cc1nnnn1-c1ccc(Br)cc1)c1ccccc1`?
NCOA2 inhibitor: -18; NCOA3 inh: -11; NR2F2 inh: 0; SRC1 inh: -1; NR5A2 inv ag: 0

How did CCS(=O)(=O)NCc1ccc2[nH]c3c(c2c1)CCCC3 do in these assays?
Efflux pump inh: 1.3*

Results for CCCC(=O)NC(c1ccc(C)cc1)c1ccc2cccnc2c1O (centres undefined) ?
Efflux pump inh: 0; NCOA3 inh: 68*; SRC1 inh: 65*; NR5A2 inv ag: 85*

Results for Cc1ccc(OCC(=O)c2cc(C)n(CC(F)(F)F)c2C)c([N+](=O)[O-])n1 ?
Efflux pump inh: 0; NCOA2 inhibitor: 2; NCOA3 inh: -4; NR2F2 inh: 8; SRC1 inh: -24; NR5A2 inv ag: 3

How did C(=NNc1ccc2ccccc2n1)c1ccccn1 do in these assays?
NCOA2 inhibitor: -20; NCOA3 inh: 68*; NR2F2 inh: -45; SRC1 inh: 72*; NR5A2 inv ag: 80*

What do the screens show for `CCOc1ccc(N=C(C)C2=C(O)c3ccccc3C2=O)cc1`?
Efflux pump inh: 0; NCOA2 inhibitor: -62; NCOA3 inh: -84; NR2F2 inh: -48; SRC1 inh: -78; NR5A2 inv ag: -84

Screening data (PubChem)
